Experimental findings from PubChem BioAssay (NCI) are described below.

Compounds without any hit were thinned out: in the full panel of roughly 83,000, 20% have a hit.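 Compound tested at a single concentration for 48 hours in 96-well plates; a percent growth value below 10 was scored as active.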 Values without a mark were called inactive. Activity calls are given as the source filed them.

Among the test systems are T-47D breast; BT-549 breast; MDA-MB-435 melanoma; SW-620 colon; MCF7 breast; HCT-116 colon; HCC-2998 colon; KM12 colon.
Experiment in all cases: NCI-60 one-dose screen, 48 h (100 = growth as untreated, 0 = no growth, -100 = all killed)
Common to all, as to settings: 10 µM unless noted

For the compound `CC1=Nc2cnc(Nc3ccc(OCCN4CCCC4)cc3)nc2Nc2ccccc21`, the growth in the test with T-47D breast was 61.1%; with BT-549 breast it was 88.2%; in the test on MDA-MB-435 melanoma, 72.2%; with SW-620 colon, 68.4%; with MCF7 breast, 75%; in the test on HCT-116 colon, 73.6%. Besides, the growth in the test on HCC-2998 colon is 72.2%; with KM12 colon, 15.2%.

As for `O=C(CSc1nc2ccc([N+](=O)[O-])cc2[nH]1)Nc1ccc(F)cc1`, the growth is 16.6% in the test with T-47D breast; 65.2% in the test with BT-549 breast; 53.1% in the test with MDA-MB-435 melanoma; 86% in the test on SW-620 colon; 62.1% in the test with MCF7 breast; 54.7% in the test on HCT-116 colon. Moreover, the growth in the test with HCC-2998 colon is 75.7%; with KM12 colon it was 64%.

Consider `O=C1CC(N2C(=O)/C(=C/C(Cl)=C\c3ccc([N+](=O)[O-])cc3)SC2=S)C(=O)N1c1ccc(Cl)cc1` (stereo not drawn), for which the growth was 36.3% with T-47D breast; -1.71% (active) with BT-549 breast; 3.02% (active) in the test with MDA-MB-435 melanoma; 3.41% (active) in the test with SW-620 colon; 18.1% with MCF7 breast; 8.7% (active) in the test with HCT-116 colon. Also, the growth in the test on HCC-2998 colon is -22.9% (active); in the test with KM12 colon, 12.4%.

As for `CCNc1cc(-c2cccc(OC(F)(F)F)c2)nc2ccc(N3CCCC3)cc12`, the growth with T-47D breast was -24.6% (active); with BT-549 breast it was 75.2%; with MDA-MB-435 melanoma, 2.21% (active); in the test on SW-620 colon, 4.43% (active); with MCF7 breast, 3.29% (active); in the test with HCT-116 colon, -15.9% (active). In addition, the growth in the test on HCC-2998 colon is 6.29% (active); in the test with KM12 colon, 4.19% (active).

Take `O=C(c1ccccc1)C1C(=O)N2C(=S)N(c3ccccc3)C(=O)C2C1c1ccc(Cl)cc1` (stereo not drawn): the growth in the test with T-47D breast was 83.1%; with BT-549 breast, 88.6%; with MDA-MB-435 melanoma it was 105%; with SW-620 colon it was 102%; in the test on MCF7 breast, 65.2%; in the test with HCT-116 colon it was 96.6%. The growth with HCC-2998 colon is 94.8%; with KM12 colon, 104%.

Regarding `CN(C)CCCC1(c2ccc(F)cc2)OCc2cc(-c3cncc4ccccc34)ccc21` (stereo not drawn), the growth in the test on T-47D breast was 55.9%; in the test with BT-549 breast it was 76.8%; in the test with MDA-MB-435 melanoma, 8.32% (active); in the test with SW-620 colon, 34.2%; in the test on MCF7 breast, 23.5%; with HCT-116 colon, 22.5%. For the same compound, the growth in the test with HCC-2998 colon was 7.15% (active); in the test on KM12 colon, 34.5%.

Take `Cc1nc2sc(C(=O)Nc3ccccc3)c(N)c2cc1C(=O)c1ccccc1`: the growth with T-47D breast was 46.3%; with BT-549 breast, 68.4%; with MDA-MB-435 melanoma, -33.7% (active); in the test with SW-620 colon, 27.8%; in the test on MCF7 breast, 11.5%; with HCT-116 colon it was 29.7%. The growth in the test on HCC-2998 colon is 18.2%; with KM12 colon, 33.7%.

As for `C/C(=C(/c1ccc(Cl)cc1)c1ccc(OCCN2CCCC2)cc1)c1ccc(Cl)cc1`, the growth with T-47D breast was 59.5%; in the test with BT-549 breast, 96.5%; in the test on MDA-MB-435 melanoma, 89.6%; in the test on SW-620 colon it was 54.6%; in the test on MCF7 breast it was 34.1%; with HCT-116 colon it was 50.4%. The growth in the test on HCC-2998 colon was 102%; in the test with KM12 colon it was 52.4%.

Turning to `N#CC1=C(N)Oc2c(sc3c(F)cccc23)C1c1ccc(F)cc1` (stereo not drawn), the growth with T-47D breast was 42.5%; with BT-549 breast, 30.9%; in the test on MDA-MB-435 melanoma, -51.7% (active); in the test on SW-620 colon it was 35.8%; in the test with MCF7 breast, 18.9%; in the test with HCT-116 colon it was 17.4%. The values for the growth in the test with HCC-2998 colon and in the test with KM12 colon were 57.2% and 30.3%, respectively.

Regarding `CCN1C(=O)N(CC)C2C1NN=c1s/c(=C\c3ccc(Cl)cc3Cl)c(=O)n12` (stereo not drawn), the growth is 58.8% in the test on T-47D breast; 15.9% in the test with BT-549 breast; -24.8% (active) in the test with MDA-MB-435 melanoma; 20.5% in the test with SW-620 colon; 14% with MCF7 breast; 9.71% (active) with HCT-116 colon. In addition, the growth in the test on HCC-2998 colon is 7.2% (active); with KM12 colon it was 7.47% (active).

For the compound `Cc1oc(-c2ccc(Cl)cc2)nc1/C=C/C(=O)c1ccccc1`, the growth in the test on T-47D breast was 79.5%; in the test with BT-549 breast, 84.8%; in the test with MDA-MB-435 melanoma, 103%; in the test on SW-620 colon, 104%; with MCF7 breast it was 49.9%; in the test with HCT-116 colon, 99.5%. The growth was 103% in the test with HCC-2998 colon and 100% with KM12 colon.

On to `O=C(Cn1c(=O)sc2ccccc21)NNS(=O)(=O)c1ccccc1[N+](=O)[O-]`, for which the growth with T-47D breast was 105%; with BT-549 breast, 116%; in the test on MDA-MB-435 melanoma, 98.5%; with SW-620 colon, 103%; with MCF7 breast, 96.5%; in the test on HCT-116 colon, 107%. Moreover, the growth is 107% in the test on HCC-2998 colon and 99.9% in the test on KM12 colon.

As to `O=c1oc2c(cnc3ccccc32)cc1-c1ccsc1`, the growth was 85.9% in the test with T-47D breast; 100% with BT-549 breast; 102% with MDA-MB-435 melanoma; 96.8% in the test with SW-620 colon; 33.2% in the test on MCF7 breast; 99.7% in the test with HCT-116 colon. In addition, the growth in the test on HCC-2998 colon is 123%; in the test with KM12 colon, 94%.

In the case of `c1cc2[nH]ncc2cc1-c1nc2ccc3[nH]ncc3c2c2c1CCCC2`, the growth with T-47D breast was 4.77% (active); in the test with BT-549 breast it was 12%; with MDA-MB-435 melanoma it was 2.02% (active); with SW-620 colon it was 9.28% (active); in the test on MCF7 breast, 21.7%; with HCT-116 colon it was 0.11% (active). In addition, the growth in the test with HCC-2998 colon was 13.8%; with KM12 colon, 13.2%.

With `COc1cc2c(c(OC)c1OC)-c1ccc(OC)c(=O)cc1[C@@H](NC(=O)CCl)CC2`, the growth with T-47D breast is 73.7%; with BT-549 breast it was -48.8% (active); with MDA-MB-435 melanoma, 8% (active); in the test with SW-620 colon it was 21.3%; in the test with MCF7 breast, 18.1%; with HCT-116 colon, -39.3% (active). The growth was 5.69% (active) in the test on HCC-2998 colon and -10.3% (active) in the test on KM12 colon.

Take `Cc1ccc(NC(=S)NNC(=S)NNc2ccccc2)cc1C`: the growth is 98.1% in the test on T-47D breast; 120% with BT-549 breast; 110% in the test on MDA-MB-435 melanoma; 106% in the test on SW-620 colon; 98.9% in the test on MCF7 breast; 116% with HCT-116 colon. The growth with HCC-2998 colon was 123%; with KM12 colon it was 90.8%.
